# Results filed as inconclusive are left out. A call without a number means that no potency is given here. A number with no mark means an inactive call. Active and inactive are the calls of the source. Calls follow the shape of the full dose curve.
# Target: Thyrotropin receptor (Homo sapiens) (UniProt P16473)
# Assay: qHTS assay to identify small molecule agonists of the thyroid stimulating hormone receptor (TSHR) signaling pathway (AID 1224843); also: nearly all actives have a fitted effect of over 45% in size
# Details: TSHR-HEK293 cells, cAMP HTRF, agonist mode, 30 min; series mostly up to 92.4 µM
# In short: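 Cell line HEK293 with TSHR; density 800/well. Exposure 30 min RT. Readout HTRF cAMP (cAMP-d2/anti-cAMP-cryptate), 1 h RT before reading.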
# Sequence of Thyrotropin receptor (Homo sapiens) (P16473 whole entry, looked up): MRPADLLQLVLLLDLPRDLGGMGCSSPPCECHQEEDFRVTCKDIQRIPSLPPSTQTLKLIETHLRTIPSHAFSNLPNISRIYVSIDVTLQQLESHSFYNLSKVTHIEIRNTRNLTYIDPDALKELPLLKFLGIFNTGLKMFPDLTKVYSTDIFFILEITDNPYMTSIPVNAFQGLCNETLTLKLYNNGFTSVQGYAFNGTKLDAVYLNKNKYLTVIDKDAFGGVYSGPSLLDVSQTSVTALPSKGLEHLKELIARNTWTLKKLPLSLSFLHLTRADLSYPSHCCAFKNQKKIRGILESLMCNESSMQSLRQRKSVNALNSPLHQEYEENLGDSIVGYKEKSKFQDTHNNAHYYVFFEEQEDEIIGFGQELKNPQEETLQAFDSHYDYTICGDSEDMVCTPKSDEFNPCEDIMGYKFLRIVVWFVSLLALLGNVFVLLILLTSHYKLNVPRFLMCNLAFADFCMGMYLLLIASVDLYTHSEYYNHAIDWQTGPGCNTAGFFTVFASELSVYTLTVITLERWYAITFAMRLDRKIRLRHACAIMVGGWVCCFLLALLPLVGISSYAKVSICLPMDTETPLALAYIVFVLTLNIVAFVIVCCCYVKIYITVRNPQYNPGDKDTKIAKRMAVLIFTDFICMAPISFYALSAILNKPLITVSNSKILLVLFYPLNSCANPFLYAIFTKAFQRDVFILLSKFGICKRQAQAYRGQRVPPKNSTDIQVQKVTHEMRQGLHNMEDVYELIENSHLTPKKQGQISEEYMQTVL
SMILES,Potency,activation
CCCCCCCCCCCCCOS(=O)(=O)O,inactive,–
BrC(Br)C(Br)Br,inactive,–
CCC(Cl)CC(Cl)C(Cl)C(Cl)C(Cl)C(C)Cl (stereo not drawn),–,15.8% [at 19 µM]
O=C1OC(=O)c2c(Br)c(Br)c(Br)c(Br)c21,inactive,–
CC(C)OC(=O)c1ccccc1C(=O)OC(C)C,inactive,–
COc1ccc(C)cc1,inactive,–

# System: not listed separately
# Assay: qHTS assay to identify small molecule agonists of the hypoxia (HIF-1) signaling pathway - cell viability counter screen (AID 1224844); also: nearly all actives have a fitted effect of over 50% in size
# Details: HRE-bla ME-180 viability, CellTiter-Glo luminescence, 17 h; series mostly up to 76.8 µM
# In short: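 Tox21 10K compounds were added to HRE-bla ME-180 cells (0.5% dialyzed FBS) and incubated 17 hrs at 37C; ATP-based CellTiter-Glo luminescence then reported cell viability in the same wells.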
SMILES,Potency,"activity change, negative = cytotoxicity"
O=C(O)CCCc1c[nH]c2ccccc12,inactive,–
Cc1cccc(C)c1NC(=O)c1cc(S(N)(=O)=O)c(Cl)cc1O,inactive,–
CCCC(=O)OC(=O)CCC,inactive,–
O=CNNC=O,inactive,–
CSSc1ccoc1C,inactive,–
Nc1ccc(S(=O)(=O)NCc2ccccc2)cc1,inactive,–
CCCCCCCC(=O)OCCCCCC,inactive,–
Cc1cc([N+](=O)[O-])ccc1N,inactive,–
CCN(CC)C(=O)N1CCN(C)CC1,inactive,–
COc1ccc(C2C(=O)c3ccccc3C2=O)cc1,inactive,–
CCN(CC)CCOC(=O)C(c1ccccc1)c1ccccc1,inactive,–
Cc1cc(CCCOc2c(C)cc(-c3noc(C(F)(F)F)n3)cc2C)on1,inactive,–
CCCCCCC(CO)CCCC (stereo not drawn),inactive,–
C=CC(=O)O,inactive,–
CC(C)N(C)C,inactive,–
CC(=O)NNC(C)=O,inactive,–

SMILES,Potency,"activity change, negative = cytotoxicity"
CC(C)(O)c1coc(S(=O)(=O)NC(=O)Nc2c3c(cc4c2CCC4)CCC3)c1,inactive,–
CCOC(=O)C(C)O (stereo not drawn),inactive,–
Cc1cccc2sc(N)nc12,inactive,–
CCCc1nc2c(C)cc(-c3nc4ccccc4n3C)cc2n1Cc1ccc(-c2ccccc2C(=O)O)cc1,inactive,–
c1ccc2sc(SSc3nc4ccccc4s3)nc2c1,–,-3.54% [at 15.8 µM]
Cc1ccc2nc(N)[nH]c(=O)c2c1Sc1ccncc1,inactive,–
Nc1nc(-c2ccc([N+](=O)[O-])cc2)cs1,inactive,–
CC1=CC[C@@H]2C[C@H]1C2(C)C,–,7.49% [at 15.8 µM]
CC(C)c1ccc(C(=O)N=C(N)N)cc1S(C)(=O)=O,inactive,–
CCCCCCCCCCCC(=O)OCC(O)CO (stereo not drawn),inactive,–
BrC(Br)C(Br)Br,inactive,–
CCC(Cl)CC(Cl)C(Cl)C(Cl)C(Cl)C(C)Cl (stereo not drawn),–,-3.49% [at 15.8 µM]
O=C1OC(=O)c2c(Br)c(Br)c(Br)c(Br)c21,inactive,–
CC(C)OC(=O)c1ccccc1C(=O)OC(C)C,inactive,–
O=c1[nH]c2cc(C(F)(F)F)c(N3CCOCC3)cc2n(CP(=O)(O)O)c1=O,inactive,–
COc1ccc(C)cc1,inactive,–
